Data reported in PubChem BioAssay (NCI).
This is part of a sample that, as a whole, favours compounds with a hit. Of some 79,000 tested, about 15% had one in any assay. Unmarked numbers belong to inactive results. Calls of active or inactive are those of the source. No stated cut-off is given here; in the data, active means growth inhibition above about 70%; inactive means the rest.

Columns and labels:
[1] = NCI Yeast Anticancer Drug Screen. Data for the rad50 strain (AID 155);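 further: 0% = growth of vehicle-only cultures of the same strain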; details: S. cerevisiae rad50 strain growth inhibition, active compounds read high
Outline: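 Readout: growth inhibition relative to vehicle-treated cultures. Compound exposure was carried out in a genetically defined yeast strain deficient in DNA damage repair.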

[2] = NCI Yeast Anticancer Drug Screen. Data for the mec2-1 strain (AID 157); details: S. cerevisiae mec2-1 strain, active compounds read high
Outline: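 Yeast mec2-1 mutant treated with compound. Readout: growth inhibition vs vehicle controls.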

[3] = NCI Yeast Anticancer Drug Screen. Data for the sgs1 mgt1 strain (AID 161);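 further: 0% = growth of cultures given vehicle only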; details: S. cerevisiae sgs1 mgt1 strain, active compounds read high
Outline: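 Test agents were incubated with a DNA-repair-mutant yeast strain. Growth was then read and compared against vehicle-treated controls.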

[4] = NCI Yeast Anticancer Drug Screen. Data for the cln2 rad14 strain (AID 165);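 further: 0% = growth equal to vehicle treated cultures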; details: S. cerevisiae cln2 rad14 strain, active compounds read high
Outline: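 cln2 rad14 yeast strain; compound exposure; growth inhibition read vs vehicle controls.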

[5] = NCI Yeast Anticancer Drug Screen. Data for the bub3 strain (AID 167); details: S. cerevisiae bub3 mutant strain, active compounds read high
Outline: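 Readout: yeast growth inhibition, expressed relative to vehicle-only wells. The test organism is a mutant strain from a panel with lesions in DNA repair or checkpoint genes.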

[6] = NCI Yeast Anticancer Drug Screen. Data for the mlh1 rad18 strain (AID 175); details: S. cerevisiae mlh1 rad18 strain growth inhibition, active compounds read high
Outline: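 Yeast w/ defined DNA-repair lesions; compound exposure; growth vs vehicle controls → % inhibition.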

[7] = at 5.0 µM (retest, dose inferred, filed as 0.5)
[8] = at 50.0 µM (retest, dose inferred, filed as 5.0)

Compound | growth inhibition [1, 7] | growth inhibition [1, 8] | growth inhibition ([1]; at 50.0 µM) | growth inhibition [2, 7] | growth inhibition [2, 8] | growth inhibition ([2]; at 50.0 µM) | growth inhibition [3, 7] | growth inhibition [3, 8] | growth inhibition ([3]; at 50.0 µM) | growth inhibition [4, 7] | growth inhibition [4, 8] | growth inhibition ([4]; at 50.0 µM) | growth inhibition [5, 7] | growth inhibition [5, 8] | growth inhibition ([5]; at 50.0 µM) | growth inhibition [6, 7] | growth inhibition [6, 8] | growth inhibition ([6]; at 50.0 µM)
COc1ccc(CN2CCCN(Cc3ccc(OC)cc3OC)C2c2cc(Cl)ccc2O)c(OC)c1 | 7% | 87% (active) | 40.6% | 19% | 98% (active) | 51.4% | 2% | 88% (active) | 32.8% | 0% | 50% | 15.7% | -1% | 91% (active) | 5.1% | 17% | 97% (active) | 42%
CCCCCCC1CC(=O)C1(Cl)Cl (configuration not stated) | -9% | 100% (active) | 89.1% (active) | -16% | 100% (active) | 93.3% (active) | -17% | 100% (active) | 90.1% (active) | -4% | 100% (active) | 92.5% (active) | -32% | 100% (active) | 92% (active) | 12% | 100% (active) | 86.2% (active)
C=C(C)[P+](C)(c1ccccc1)c1ccccc1 | -12% | 25% | 72.7% (active) | -12% | 6% | 0.95% | -8% | 22% | 28.9% | 1% | -2% | 4.4% | -18% | 6% | -9.3% | -4% | 4% | 29.3%
NNc1c(Cl)cc(Cl)cc1Cl | 44% | 93% (active) | 98.2% (active) | -16% | 97% (active) | 98.9% (active) | 12% | 94% (active) | 99.7% (active) | 21% | 43% | 97.8% (active) | 67% | 93% (active) | 99.2% (active) | 51% | 97% (active) | 99.7% (active)
Cc1ccc(NC(=S)SCc2ccc(Cl)cc2)cc1Br | 48% | 99% (active) | 90.5% (active) | 25% | 99% (active) | 93.2% (active) | 64% | 100% (active) | 91% (active) | 48% | 99% (active) | 89.9% (active) | 65% | 99% (active) | 92.3% (active) | 38% | 99% (active) | 90.8% (active)
COc1cccc2c1C(=O)c1c(O)c3c(c(O)c1C2=O)C[C@@](O)(/C(C)=N/NC(=O)c1ccc(Cl)c(Cl)c1)C[C@@H]3OC1CC(N)C(O)C(C)O1 (some centres not stated) | 89% (active) | 99% (active) | 42% | 25% | 99% (active) | 50.4% | 25% | 99% (active) | 44.6% | 5% | 98% (active) | 72.7% (active) | 43% | 99% (active) | 98.5% (active) | 33% | 99% (active) | 52.6%
CCOCCOC(=O)C(C)O (configuration not stated) | 9% | -1% | 9.25% | -1% | -3% | 27.1% | -2% | 3% | -3.1% | 5% | 2% | 45.3% | 6% | 14% | 9.25% | 7% | -2% | -7.1%
CN(C)c1ccc(C=Nc2cnc3ccccc3c2)cc1 | -10% | 10% | -54.4% | -5% | -13% | -14.3% | -4% | -1% | -3.05% | -32% | -14% | -43.7% | 2% | 5% | -3.65% | 0% | 10% | -6.35%
CCCCCCCCCCCC1=NCC(C)N1 (configuration not stated) | -39% | 26% | 71.9% (active) | 2% | 27% | -2.95% | -3% | 1% | 28.6% | -46% | -5% | 44.4% | 0% | 36% | 45% | -29% | 15% | 46%
COC(=O)N/N=C(\C)C(CN1CCOCC1)C(c1ccccc1)c1cc2ccccc2oc1=O (configuration not stated) | 10% | 57% | -0.75% | -4% | 56% | 7.15% | 14% | 64% | -5.55% | 14% | 70% (active) | 10.9% | 21% | 74% (active) | 8.15% | 7% | 61% | 2.25%
CC1=C(C)CC2C(=O)C(C(O)CC(C)C)=CC(=O)C2C1 (configuration not stated) | -4% | 91% (active) | 97.8% (active) | -5% | 91% (active) | 98.5% (active) | -5% | 98% (active) | 98.8% (active) | -13% | 86% (active) | 95.5% (active) | -10% | 97% (active) | 98.2% (active) | -9% | 97% (active) | 98.9% (active)
N=C(N)SC1c2ccccc2-c2ccc(N)cc21 (configuration not stated) | 17% | 95% (active) | 98% (active) | 4% | 75% (active) | 98.4% (active) | -1% | 77% (active) | 98.5% (active) | -4% | 81% (active) | 96.8% (active) | 0% | 86% (active) | 97% (active) | 12% | 95% (active) | 97.8% (active)
CCOC(=O)C(C#N)NC(C)=O (configuration not stated) | 3% | 1% | 68% | 0% | 1% | 49.3% | 0% | 1% | 75.4% (active) | -1% | 0% | 3.05% | 0% | -5% | 69% | 3% | 3% | 57.8%
Cc1ccc(OCC2CO2)c(Br)c1 (configuration not stated) | 11% | 66% | 78.2% (active) | 1% | 19% | 5.95% | 15% | 71% (active) | 49.6% | 4% | 15% | -44.6% | -1% | 1% | -13.2% | 17% | 84% (active) | 24.1%
COc1ccccc1C1c2cc3c(cc2OC(C)(O)C1C)OCO3 (configuration not stated) | -5% | 60% | 85% (active) | -4% | 49% | 58.4% | 1% | 61% | 86.3% (active) | -3% | 53% | 74.2% (active) | 0% | 49% | 66.8% | 0% | 75% (active) | 85.5% (active)
O=[N+]([O-])/C=C/c1ccco1 | 59% | 99% (active) | 99.5% (active) | 9% | 100% (active) | 99.3% (active) | 16% | 100% (active) | 88.8% (active) | 8% | 99% (active) | 98.5% (active) | 3% | 99% (active) | 98.9% (active) | 22% | 99% (active) | 98.9% (active)
COc1ccc(N=Nc2ccc3oc(=O)c(C(=O)Nc4ccc(Cl)cc4)cc3c2)cc1 | 29% | 98% (active) | 98.5% (active) | 16% | 98% (active) | 98.9% (active) | 0% | 98% (active) | 98.3% (active) | 16% | 98% (active) | 98.3% (active) | 14% | 97% (active) | 98.8% (active) | 33% | 99% (active) | 98.7% (active)
CC(=O)Oc1ccc(/C=C/c2ccncc2)cc1 | -164% | -78% | 67.8% | -47% | -33% | 44% | -65% | 7% | 60% | -58% | -32% | 50.1% | -58% | 6% | 84.7% (active) | -157% | -69% | 48.2%
Cn1c(=O)c2c(nnc(-c3ccccc3)[n+]2[O-])n(C)c1=O | -3% | 46% | 99.5% (active) | -1% | 97% (active) | 99.7% (active) | 1% | 90% (active) | 99.7% (active) | 2% | 43% | 99% (active) | -3% | 60% | 99.6% (active) | -6% | 95% (active) | 99.6% (active)
